# Results taken from PubChem BioAssay (NCI).
# Compounds without any hit were thinned out: in the full panel of roughly 83,000, 20% have a hit.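 Method: cells in 96-well plates; compound added at one concentration; 48 h incubation; percent growth measured; values under 10 scored active.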 A number with no mark means an inactive call. Active and inactive are the calls of the source.
# Tests used:
# Test in all cases: NCI-60 one-dose screen, 48 h (100 = growth as untreated, 0 = no growth, -100 = all killed)
# Settings in all cases: 10 µM
# [1] = test system: DU-145 prostate
# [2] = test system: K-562 leukemia
# [3] = test system: MALME-3M melanoma
# [4] = test system: MDA-MB-231 breast
# [5] = test system: RXF 393 renal
# [6] = test system: SF-268 CNS
# [7] = test system: SF-295 CNS
# [8] = test system: SF-539 CNS
# [9] = test system: UACC-257 melanoma
# [10] = test system: M14 melanoma
# [11] = test system: HCT-15 colon
# [12] = test system: HT29 colon
# [13] = test system: SNB-75 CNS
# [14] = test system: SNB-19 CNS
# [15] = test system: U251 CNS
# [16] = test system: PC-3 prostate
# [17] = test system: SK-MEL-5 melanoma
# [18] = test system: UACC-62 melanoma
# [19] = test system: LOX IMVI melanoma
# [20] = test system: SK-MEL-28 melanoma
Structure (SMILES),growth [1],growth [2],growth [3],growth [4],growth [5],growth [6],growth [7],growth [8],growth [9],growth [10],growth [11],growth [12],growth [13],growth [14],growth [15],growth [16],growth [17],growth [18],growth [19],growth [20]
O=C(CCn1cnc2c(cc(-c3ccccc3)n2-c2ccccc2)c1=O)Nc1ccc(F)cc1,85.9%,67.3%,51.4%,68.7%,1.78% (active),70%,77.8%,76.2%,86.2%,73.4%,81.4%,89.9%,4.9% (active),72.9%,70.9%,68.6%,77.5%,63.2%,79.4%,80.5%
CN(C)CCCOc1cccc(NC2=C(Cl)C(=O)C(Nc3cccc(OCCCN(C)C)c3)=C(Cl)C2=O)c1,-97.7% (active),-29.7% (active),-74.8% (active),-73.6% (active),-88.8% (active),-62.6% (active),64.3%,-77.7% (active),-90.1% (active),-75.6% (active),-19.5% (active),-67.4% (active),53.8%,-42.3% (active),-78% (active),0.365% (active),-96.5% (active),-72.9% (active),-82.6% (active),-72.7% (active)
O=C(CSc1nnc(-c2ccc(Cl)cc2)o1)Nc1ccc(C(=O)/C=C/c2ccc(Cl)cc2)cc1,103%,93.4%,114%,104%,99.1%,99.7%,101%,117%,98.7%,104%,107%,99%,98.1%,94.6%,104%,92.8%,94.1%,87.6%,98%,110%
COc1ccc(-c2n[nH]nc2-c2cc(OC)c3c(c2OC)OCO3)cc1,10.2%,10.7%,61.7%,32%,-9.08% (active),48.8%,4.67% (active),-2.99% (active),48%,20.6%,35.5%,4.41% (active),4.8% (active),51.8%,13.8%,26.3%,6.78% (active),40.6%,37%,63%
O=C1/C=C/[C@@H](O)[C@@H]2C[C@@H](O)C[C@H]2/C=C/CCC[C@H](CCc2ccc(C(F)(F)F)cc2)O1,19.5%,11.7%,-13.9% (active),-84% (active),-31.6% (active),4.75% (active),11.4%,25.2%,10.5%,7.65% (active),-3.05% (active),-36.7% (active),-13.5% (active),17.6%,12.1%,8.76% (active),-87.2% (active),6.89% (active),-71.8% (active),2.07% (active)
CC(C)(C)OC(=O)CN1CCc2c(sc3ncnc(N/N=C/c4ccccc4Br)c23)C1,94.6%,16.6%,93.2%,65.5%,70.3%,76.9%,99.2%,84.1%,92.7%,73.4%,37%,81.6%,52.6%,81.2%,77.9%,47.9%,55.1%,39.5%,53.7%,90.9%
CCN(CC)CCOc1ccc2c(c1O)C(=O)c1ccccc1C2=O,95.4%,71.6%,109%,82.8%,77.7%,90.1%,91.5%,91.9%,94.7%,92%,74.4%,68.1%,79.1%,82.6%,77.3%,85.3%,81.2%,90.5%,76.6%,102%
COc1cc(/C=C/c2cc(/C=C/c3ccc(O)c(OC)c3)n(C(=O)Nc3ccccc3Cl)n2)ccc1O,1.28% (active),2.27% (active),8.27% (active),17.7%,-50.3% (active),-6.38% (active),2.83% (active),4.06% (active),1.28% (active),0.265% (active),15%,-35% (active),-4.71% (active),15.5%,2.33% (active),6.54% (active),-23.8% (active),1.04% (active),1.22% (active),12.1%
COc1ccc(-c2cc(-c3ccccc3)nc(SCCCCCCC(=O)NO)n2)cc1,60%,26.7%,20.3%,68.9%,22.1%,97.4%,67.4%,73.2%,49.5%,48.2%,44.3%,27%,24.8%,60.6%,51.5%,58.8%,13.1%,24.8%,13.1%,67.9%
O=C(CN(C1CCCCC1)C1CCCCC1)Nc1ccc(S(=O)(=O)c2ccc(NC(=O)CN(C3CCCCC3)C3CCCCC3)cc2)cc1,-47.9% (active),-29.8% (active),-67.4% (active),-49.4% (active),-61.4% (active),-7.58% (active),14.4%,-89.9% (active),-17.9% (active),-59.4% (active),-33.7% (active),-84.2% (active),55.8%,11.1%,-75.9% (active),-80% (active),-76.5% (active),-20.9% (active),-81% (active),12.2%
CC(C)(C)OC(=O)N1CCc2c(sc3ncnc(N/N=C/c4ccccc4Br)c23)C1,91.9%,15.9%,90.4%,81.3%,81.8%,87.8%,89.5%,80.6%,82.6%,83.3%,25.5%,77.2%,74.5%,93.1%,74.9%,48.1%,66.6%,60.1%,55.5%,81.9%
C=C(C)[C@@H]1CC[C@]2(COCCC#N)CC[C@]3(C)[C@H](CC[C@@H]4[C@@]5(C)Cc6c([nH]c7ccccc67)C(C)(C)[C@@H]5CC[C@]43C)[C@@H]12,100%,100%,119%,109%,112%,101%,104%,101%,116%,98.7%,102%,89.7%,90.9%,99.1%,102%,92.9%,98.2%,105%,92.1%,100%
O=C(CSc1nccc(Nc2cccc3ccccc23)n1)c1ccc(Cl)cc1,116%,84.3%,101%,79.1%,106%,95%,95%,94.5%,109%,85.8%,101%,86.9%,88%,89.3%,96.1%,83.9%,98.3%,70.2%,77.6%,106%
CS(=O)(=O)c1nccc(-c2c(-c3cccc(OCCN4CCOCC4)c3)nc3sccn23)n1,91.9%,91.5%,105%,67.9%,89.2%,107%,104%,81.3%,110%,113%,81.8%,66.9%,75.9%,82.5%,86.6%,77.9%,84.5%,89.1%,91.3%,99.3%
COc1ccc2cc(-c3nc4ccccc4s3)c(Cl)nc2c1OC,113%,92.3%,109%,87.3%,104%,93.3%,108%,99%,109%,102%,97%,104%,82.1%,93.9%,107%,92.6%,92.9%,91.1%,90.6%,107%
